Laboratory results published in the supplement of paper PMC10849652.
The full data set covers some 7,900 targets. This sample favours those with a hit. About 0.6% of all pairs of compound and target were hits.

Compound: CC(C)(O)CC(=O)NCCn1ccc2ncnc(Nc3ccc(Oc4cccc(C(F)(F)F)c4)c(Cl)c3)c21
Experiment: log2 fold change, soluble protein after heating vs DMSO (PISA); higher = thermal stabilisation; K562 cells, 10 uM, 30 min; active = over 0.2 and 3.5 SD of the protein, either way, in both replicates (recomputed)
Outline: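 K562 cells (2×10^6 cells/mL) were treated with 10 μM compound for 30 min, and aliquots were heated for 3 min over 48°C-58°C. Pooled aliquots were extracted in PBS with 0.5% NP-40 at 4°C, and the supernatant after 21,000xg for 90 min was measured by TMTpro 16plex LC-MS/MS with channel sums equalised. Reported thermal stability, relative to control samples and from duplicates, is a log2 fold change.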

Sequence of UniProt Q9BQK8 (Q9BQK8 whole entry, looked up): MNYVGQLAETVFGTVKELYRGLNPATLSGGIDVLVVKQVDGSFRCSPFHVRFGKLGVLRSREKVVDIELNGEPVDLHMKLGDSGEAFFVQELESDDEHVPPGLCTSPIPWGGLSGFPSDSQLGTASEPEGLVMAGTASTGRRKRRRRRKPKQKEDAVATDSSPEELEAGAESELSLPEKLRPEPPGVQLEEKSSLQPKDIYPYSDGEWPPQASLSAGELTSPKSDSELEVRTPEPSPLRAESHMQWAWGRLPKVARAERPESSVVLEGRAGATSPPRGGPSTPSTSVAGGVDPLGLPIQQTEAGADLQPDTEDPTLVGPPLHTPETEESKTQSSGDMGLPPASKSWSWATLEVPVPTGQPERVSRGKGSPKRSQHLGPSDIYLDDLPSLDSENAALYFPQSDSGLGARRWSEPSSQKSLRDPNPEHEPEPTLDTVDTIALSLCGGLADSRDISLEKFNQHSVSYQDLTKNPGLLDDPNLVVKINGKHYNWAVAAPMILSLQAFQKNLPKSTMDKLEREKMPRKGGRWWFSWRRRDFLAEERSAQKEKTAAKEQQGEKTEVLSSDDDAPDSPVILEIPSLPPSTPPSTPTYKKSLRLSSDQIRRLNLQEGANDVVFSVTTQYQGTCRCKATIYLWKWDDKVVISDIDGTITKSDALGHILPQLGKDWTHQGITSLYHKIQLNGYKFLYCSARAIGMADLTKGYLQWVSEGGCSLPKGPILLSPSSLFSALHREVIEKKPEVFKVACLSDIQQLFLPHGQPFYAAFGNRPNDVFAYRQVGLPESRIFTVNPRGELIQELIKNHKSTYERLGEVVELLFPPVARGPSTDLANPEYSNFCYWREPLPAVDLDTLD
Sequence of UniProt O94889 (O94889 whole entry, looked up): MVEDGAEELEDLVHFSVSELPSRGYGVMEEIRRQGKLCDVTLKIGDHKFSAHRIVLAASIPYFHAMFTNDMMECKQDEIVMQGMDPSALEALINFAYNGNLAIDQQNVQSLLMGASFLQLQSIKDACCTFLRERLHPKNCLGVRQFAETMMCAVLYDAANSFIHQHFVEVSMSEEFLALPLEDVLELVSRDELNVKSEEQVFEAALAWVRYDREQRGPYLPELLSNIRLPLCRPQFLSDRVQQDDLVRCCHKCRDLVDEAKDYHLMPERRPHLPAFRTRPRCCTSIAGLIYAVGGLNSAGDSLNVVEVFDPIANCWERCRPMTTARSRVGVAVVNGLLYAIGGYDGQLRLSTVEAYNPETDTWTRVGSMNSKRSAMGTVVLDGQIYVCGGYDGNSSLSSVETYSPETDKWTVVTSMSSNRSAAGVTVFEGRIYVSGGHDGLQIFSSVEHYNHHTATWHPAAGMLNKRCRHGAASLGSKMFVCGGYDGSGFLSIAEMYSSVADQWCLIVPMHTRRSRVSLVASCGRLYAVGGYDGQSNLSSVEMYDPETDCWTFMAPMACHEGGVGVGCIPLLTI
Sequence of UniProt Q86UD3 (Q86UD3 whole entry, looked up): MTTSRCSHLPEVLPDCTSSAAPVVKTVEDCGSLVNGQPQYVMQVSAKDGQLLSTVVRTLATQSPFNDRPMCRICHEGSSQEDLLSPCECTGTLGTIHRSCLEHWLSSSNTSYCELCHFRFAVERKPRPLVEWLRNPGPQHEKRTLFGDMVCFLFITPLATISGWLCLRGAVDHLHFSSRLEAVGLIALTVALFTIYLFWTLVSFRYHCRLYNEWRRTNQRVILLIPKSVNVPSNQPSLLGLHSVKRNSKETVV
Sequence of UniProt P28290 (P28290 whole entry, looked up): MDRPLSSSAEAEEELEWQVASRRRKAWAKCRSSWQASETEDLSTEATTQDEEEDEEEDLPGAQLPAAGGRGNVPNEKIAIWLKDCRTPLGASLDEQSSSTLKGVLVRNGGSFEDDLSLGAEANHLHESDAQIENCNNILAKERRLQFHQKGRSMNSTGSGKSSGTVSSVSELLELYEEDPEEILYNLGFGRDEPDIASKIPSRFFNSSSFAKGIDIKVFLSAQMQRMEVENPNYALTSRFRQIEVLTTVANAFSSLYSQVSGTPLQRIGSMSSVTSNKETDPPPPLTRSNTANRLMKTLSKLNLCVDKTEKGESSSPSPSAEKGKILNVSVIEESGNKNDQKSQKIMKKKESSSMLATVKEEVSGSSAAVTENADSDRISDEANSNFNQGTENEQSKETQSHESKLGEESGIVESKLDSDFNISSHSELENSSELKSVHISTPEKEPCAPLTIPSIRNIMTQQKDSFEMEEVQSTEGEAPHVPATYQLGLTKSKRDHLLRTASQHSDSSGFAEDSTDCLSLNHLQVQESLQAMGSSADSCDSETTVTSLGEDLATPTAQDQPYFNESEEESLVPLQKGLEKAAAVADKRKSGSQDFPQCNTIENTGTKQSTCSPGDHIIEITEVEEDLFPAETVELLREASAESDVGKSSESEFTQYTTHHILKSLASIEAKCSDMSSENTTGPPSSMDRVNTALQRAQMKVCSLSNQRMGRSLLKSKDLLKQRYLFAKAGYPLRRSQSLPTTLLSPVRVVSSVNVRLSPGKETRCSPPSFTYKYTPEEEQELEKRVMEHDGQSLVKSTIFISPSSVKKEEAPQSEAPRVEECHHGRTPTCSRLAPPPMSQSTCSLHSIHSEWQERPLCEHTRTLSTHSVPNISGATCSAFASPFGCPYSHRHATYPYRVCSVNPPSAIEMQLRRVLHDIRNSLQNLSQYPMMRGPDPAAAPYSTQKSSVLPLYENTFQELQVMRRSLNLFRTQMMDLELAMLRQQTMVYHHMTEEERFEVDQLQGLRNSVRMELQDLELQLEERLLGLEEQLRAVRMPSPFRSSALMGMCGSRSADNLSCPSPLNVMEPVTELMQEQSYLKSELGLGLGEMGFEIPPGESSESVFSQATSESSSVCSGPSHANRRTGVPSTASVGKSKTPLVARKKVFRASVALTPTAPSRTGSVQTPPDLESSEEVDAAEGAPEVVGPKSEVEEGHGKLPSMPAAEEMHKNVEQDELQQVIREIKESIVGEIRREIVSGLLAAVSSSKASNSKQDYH
Sequence of UniProt Q32MZ4 (Q32MZ4 whole entry, looked up): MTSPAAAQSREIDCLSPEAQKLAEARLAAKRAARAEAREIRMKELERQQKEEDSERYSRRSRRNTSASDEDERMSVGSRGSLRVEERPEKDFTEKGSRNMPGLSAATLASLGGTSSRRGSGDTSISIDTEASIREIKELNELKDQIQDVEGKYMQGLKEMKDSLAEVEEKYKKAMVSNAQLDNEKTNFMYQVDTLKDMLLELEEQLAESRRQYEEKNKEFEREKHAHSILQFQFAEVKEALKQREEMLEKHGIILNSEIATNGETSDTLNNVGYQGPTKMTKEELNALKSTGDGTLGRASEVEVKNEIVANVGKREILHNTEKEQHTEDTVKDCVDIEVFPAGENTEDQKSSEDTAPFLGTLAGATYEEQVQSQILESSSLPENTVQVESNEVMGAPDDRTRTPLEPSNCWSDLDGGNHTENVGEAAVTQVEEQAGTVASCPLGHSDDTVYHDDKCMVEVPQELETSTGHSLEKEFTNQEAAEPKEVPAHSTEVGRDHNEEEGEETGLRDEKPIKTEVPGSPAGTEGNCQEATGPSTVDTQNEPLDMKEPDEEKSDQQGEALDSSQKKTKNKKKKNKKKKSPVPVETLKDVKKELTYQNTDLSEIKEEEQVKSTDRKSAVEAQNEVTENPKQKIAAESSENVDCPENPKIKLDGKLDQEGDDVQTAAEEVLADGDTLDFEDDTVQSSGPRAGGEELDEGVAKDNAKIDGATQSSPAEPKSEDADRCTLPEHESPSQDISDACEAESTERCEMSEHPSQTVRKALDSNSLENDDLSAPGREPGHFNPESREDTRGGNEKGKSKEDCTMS
Sequence of UniProt P55082 (P55082 whole entry, looked up): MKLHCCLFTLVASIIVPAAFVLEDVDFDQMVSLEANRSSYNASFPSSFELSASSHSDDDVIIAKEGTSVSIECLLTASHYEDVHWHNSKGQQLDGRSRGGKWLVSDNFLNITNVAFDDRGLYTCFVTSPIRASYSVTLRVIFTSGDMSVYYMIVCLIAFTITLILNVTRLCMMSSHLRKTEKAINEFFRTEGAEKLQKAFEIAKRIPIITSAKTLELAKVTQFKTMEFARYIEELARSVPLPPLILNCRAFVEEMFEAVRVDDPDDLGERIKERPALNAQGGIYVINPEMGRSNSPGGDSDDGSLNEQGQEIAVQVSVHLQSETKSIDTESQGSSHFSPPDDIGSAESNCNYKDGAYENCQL
Sequence of UniProt P07948 (P07948 whole entry, looked up): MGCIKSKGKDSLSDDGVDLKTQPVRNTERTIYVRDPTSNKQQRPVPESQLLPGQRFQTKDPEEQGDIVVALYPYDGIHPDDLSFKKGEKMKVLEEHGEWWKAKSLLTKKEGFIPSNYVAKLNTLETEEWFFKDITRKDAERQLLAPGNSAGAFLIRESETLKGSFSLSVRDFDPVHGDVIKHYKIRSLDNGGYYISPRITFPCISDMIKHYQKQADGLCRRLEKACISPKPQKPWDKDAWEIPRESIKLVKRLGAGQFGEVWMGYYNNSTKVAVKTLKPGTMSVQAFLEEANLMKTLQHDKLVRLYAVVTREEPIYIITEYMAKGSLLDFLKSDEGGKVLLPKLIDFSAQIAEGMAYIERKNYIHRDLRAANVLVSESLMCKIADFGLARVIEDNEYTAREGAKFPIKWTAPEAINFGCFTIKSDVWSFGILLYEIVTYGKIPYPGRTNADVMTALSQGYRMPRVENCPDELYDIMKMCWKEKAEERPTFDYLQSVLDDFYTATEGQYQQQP
Sequence of UniProt Q9NQX7 (Q9NQX7 whole entry, looked up): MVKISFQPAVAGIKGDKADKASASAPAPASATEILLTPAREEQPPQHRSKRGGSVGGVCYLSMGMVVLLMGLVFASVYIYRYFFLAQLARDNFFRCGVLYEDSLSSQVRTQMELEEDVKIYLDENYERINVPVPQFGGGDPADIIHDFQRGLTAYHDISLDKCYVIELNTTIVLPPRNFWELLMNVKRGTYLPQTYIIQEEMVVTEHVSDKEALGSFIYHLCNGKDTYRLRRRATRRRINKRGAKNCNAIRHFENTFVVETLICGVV
Sequence of UniProt O15243 (O15243 whole entry, looked up): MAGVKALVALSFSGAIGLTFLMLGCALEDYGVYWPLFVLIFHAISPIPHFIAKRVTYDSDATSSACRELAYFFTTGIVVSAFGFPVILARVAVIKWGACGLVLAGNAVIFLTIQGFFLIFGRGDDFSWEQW

log2 fold change, inactive:
MAP4 isoform 5 (UniProt P27816) 0.052
MARCHF3 (UniProt Q86UD3) -0.133
LEPROT (UniProt O15243) 0.142
KLHL18 (UniProt O94889) 0.006
IP6K1 (UniProt Q92551) -0.295
LRRFIP1 isoform 4 (UniProt Q32MZ4) -0.019
LPIN3 isoform 2 (UniProt Q9BQK8) -0.14
MFAP3 (UniProt P55082) -0.165
ITM2C (UniProt Q9NQX7) -0.186
MFSD1 isoform 6 (UniProt Q9H3U5) 0.055
LMBRD1 (UniProt Q9NUN5) -0.059
KMT2C isoform 3 (UniProt Q8NEZ4) -0.044
KXD1 (UniProt Q9BQD3) 0.034
MAGED1 isoform 2 (UniProt Q9Y5V3) -0.136
IGFBP3 isoform 2 (UniProt P17936) 0.196
LSR (UniProt M0QZL9) 0.057
MAML1 (UniProt Q92585) 0.02
MAPK7 (UniProt Q13164) 0.008
ITPRID2 (UniProt P28290) 0.238
LYN isoform 2 (UniProt P07948) 0.002
MAP3K20 isoform 2 (UniProt Q9NYL2) 0.078
